High-throughput results deposited in PubChem by several laboratories.
HTR5A inv ctr = counter-screen for OPRM1-OPRD1 inverse agonists: human HTR5A inverse agonism | HTR5A cell line, luminescence | inhibition, % at 9.3 µM | 340,000 compounds, 0.083% hits | AID 504634; in the data active = inhibition mostly above about 23%, no sharp cut-off; inactive = mostly below about 18%;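 note: 0% = cells with DMSO and 100% = no-cell wells with DMSO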
Target sequence (P47898 whole entry, looked up): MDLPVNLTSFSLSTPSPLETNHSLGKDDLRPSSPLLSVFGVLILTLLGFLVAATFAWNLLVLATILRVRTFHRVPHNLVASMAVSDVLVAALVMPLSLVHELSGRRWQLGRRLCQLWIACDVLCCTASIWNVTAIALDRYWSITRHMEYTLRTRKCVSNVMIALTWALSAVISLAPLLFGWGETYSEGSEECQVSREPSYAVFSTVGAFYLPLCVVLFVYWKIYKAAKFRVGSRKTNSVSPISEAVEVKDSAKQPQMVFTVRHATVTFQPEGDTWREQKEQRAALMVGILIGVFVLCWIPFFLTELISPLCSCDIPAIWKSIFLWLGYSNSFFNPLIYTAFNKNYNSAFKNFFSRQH
MOR-DOR ag-1 = agonists of human mu-delta opioid receptor heterodimerization; P35372+P41143; cells, OPRM1-OPRD1 heterodimerization, luminescence; activation, % at 9.3 µM; 340,000 compounds, 0.3% hits; AID 504326;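 note: 0% = vehicle-treated cells and 100% = reference agonist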
HTR5A ag ctr = HTR5A agonism, opioid heterodimer counter-screen. P47898. 340,000 compounds, 0.61% hits. HTR5A agonist assay, luminescence, cell-based. activation, % at 9.3 µM. AID 504692; in the data active = activation mostly above about 9.5%, no sharp cut-off; inactive = mostly below about 7.6%;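 note: 0% = cells with vehicle only and 100% = reference agonist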
beta cell repl = MIN6 beta-cell proliferation induction; MIN6 cells proliferation, ATPlite luminescence, 48 h; cells starved in 0.2% serum; 100% = growth in 10% serum; proliferation, % at 10 µM; 330,000 compounds, 0.29% hits;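 active = compounds whose signal lies at least 3.5 SD above the mean of all wells on their plate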;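 note: 0% = DMSO-treated cells in low-serum medium and 100% = 10% serum control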
V-ATPase pH = alters yeast V-ATPase proton transport; AID 504577; 350,000 compounds, 0.37% hits; response, % at 10 µM; S. cerevisiae, pHLuorin cytosolic pH fluorescence; in the data active = response mostly above about 7.3%, no sharp cut-off; inactive = mostly below about 5.4%; note: actives read high
OPRM1-OPRD1 inv = inverse agonist of human OPRM1-OPRD1 heterodimerization; P35372+P41143; cell-based MOR-DOR heterodimer luminescence, inverse agonism; inhibition, % at 9.3 µM; 340,000 compounds, 0.21% hits; AID 504357; in the data active = inhibition above about 22%, passing the limit was not always enough;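 note: 0% = cells with DMSO and 100% = wells without cells with DMSO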
MOR-DOR ag-2 = counter-screen for HTR5A agonists: OPRM1-OPRD1 heterodimerization agonism | shares compounds with HTR5A ag ctr | U2OS counter-screen cells, complementation luminescence, 3 h | activation, % at 9.3 µM | 800 compounds, 13% hits | AID 504913
HTR5A ag conf = confirmation of human HTR5A agonists. shares compounds with HTR5A ag ctr. activation, % at 9.3 µM. 800 compounds, 17% hits. HTR5A agonist cell assay, luminescence; in the data active = activation above about 17%;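 note: 0% = cells with vehicle only and 100% = full reference agonist response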
The depositor's hits bear a star. An excerpt weighted towards active compounds, which were near 1.7% of everything screened. Cut-off read from the data, not from the text of the source, unless noted: active = activation above about 18%; inactive = the rest.

For CC1(C)O[C@@H]2[C@H](O1)[C@@H](CO)O[C@H]2n1cnc2c(=O)[nH]cnc21 the results were HTR5A inv ctr 1.3, MOR-DOR ag-1 -0.2, HTR5A ag ctr 0.9, beta cell repl 2.9, V-ATPase pH 1.2 and OPRM1-OPRD1 inv 1.4.
For NC(=O)c1cc([N+](=O)[O-])ccc1NCc1cnccn1 the results were HTR5A inv ctr 9.1, MOR-DOR ag-1 -1.5, HTR5A ag ctr 21.7*, beta cell repl -1.9, V-ATPase pH -0.7, OPRM1-OPRD1 inv 8.4, MOR-DOR ag-2 1.3 and HTR5A ag conf -0.1.
`O=c1c2ccccc2sn1-c1ccccc1` gave HTR5A inv ctr -12.0, MOR-DOR ag-1 -2.5, HTR5A ag ctr 5.8, beta cell repl -5.7, V-ATPase pH 5.8 and OPRM1-OPRD1 inv 12.8.
Screening C=CCNc1nc(Nc2ccccc2F)nc(OCC)n1 returned HTR5A inv ctr -2.6, MOR-DOR ag-1 -1.8, HTR5A ag ctr 1.0, beta cell repl 2.9, V-ATPase pH 0.5 and OPRM1-OPRD1 inv 9.1.
For COc1ccccc1C(C)NC(=O)c1ccc(NC(=O)CC2SC(N3CCCC3)=NC2=O)cc1 (stereo not drawn) the results were HTR5A inv ctr 5.4, MOR-DOR ag-1 0.0, HTR5A ag ctr 5.8, beta cell repl -3.0, V-ATPase pH 5.4 and OPRM1-OPRD1 inv 0.2.
Screening CSC(=S)NN=C(C)c1cccc(C)n1 returned HTR5A inv ctr -20.8, MOR-DOR ag-1 -2.0, HTR5A ag ctr 5.4, V-ATPase pH 8.4 and OPRM1-OPRD1 inv 9.0.
For O=C(CSC1=NCCN1)Nc1cccc(C(F)(F)F)c1 the results were HTR5A inv ctr -57.0, MOR-DOR ag-1 -1.7, HTR5A ag ctr 22.9*, beta cell repl -5.9, V-ATPase pH 0.5, OPRM1-OPRD1 inv 7.6, MOR-DOR ag-2 23.5* and HTR5A ag conf 5.1.
O=C(NCC(=O)N1CCN(C(=O)c2ccco2)CC1)c1ccc(Br)cc1 was read as HTR5A inv ctr 6.9, MOR-DOR ag-1 -1.9, HTR5A ag ctr -1.9, beta cell repl 0.0, V-ATPase pH -3.9 and OPRM1-OPRD1 inv 10.7.
`CCOc1ccccc1NC(=O)c1ccc2ccccc2c1` gave HTR5A inv ctr -5.7, MOR-DOR ag-1 3.1, HTR5A ag ctr 1.7, beta cell repl -0.3, V-ATPase pH 0.3 and OPRM1-OPRD1 inv -14.9.
Cn1c2ccccc2c2nnc(SCC(=O)Nc3cccc(C(=O)O)c3)nc21 was read as HTR5A inv ctr 10.2, MOR-DOR ag-1 -1.9, HTR5A ag ctr -2.6, beta cell repl 0.4, V-ATPase pH 6.0 and OPRM1-OPRD1 inv 11.2.
COc1cccc(NC(=O)c2cc(-c3ccncc3)nc3c(C)cc(C)cc23)c1 was read as HTR5A inv ctr -8.9, MOR-DOR ag-1 6.7, HTR5A ag ctr 16.4*, beta cell repl -5.9, V-ATPase pH 7.4, OPRM1-OPRD1 inv -32.1, MOR-DOR ag-2 6.3 and HTR5A ag conf 8.3.
`COc1ccc(-c2c(-c3cc(OC)cc(OC)c3)n(C)c3ccc(-c4ccc(OC)c(F)c4)cc23)cc1` gave HTR5A inv ctr 19.6, MOR-DOR ag-1 -0.9, HTR5A ag ctr -0.1, beta cell repl -2.6, V-ATPase pH 1.8 and OPRM1-OPRD1 inv 5.5.
`O=C(NCC1CCCO1)c1ccc(Oc2ccc([N+](=O)[O-])cc2Cl)cc1` (stereo not drawn) gave HTR5A inv ctr -49.5, MOR-DOR ag-1 3.4, HTR5A ag ctr 17.5*, beta cell repl 3.7, V-ATPase pH 3.0, OPRM1-OPRD1 inv -24.6, MOR-DOR ag-2 -3.5 and HTR5A ag conf -7.7.
O=C1NC(=O)C(Cc2ccccc2)(c2ccccc2)N1 (stereo not drawn) was read as HTR5A inv ctr -8.6, MOR-DOR ag-1 -1.3, HTR5A ag ctr 2.1, V-ATPase pH -3.2 and OPRM1-OPRD1 inv 6.7.
Screening COC(=O)c1c(C(=O)OC)c2n(c1C)Cc1ccccc1C2 returned HTR5A inv ctr 1.4, MOR-DOR ag-1 -1.4, HTR5A ag ctr 15.4*, beta cell repl 0.8, V-ATPase pH -2.0, OPRM1-OPRD1 inv 6.4, MOR-DOR ag-2 0.1 and HTR5A ag conf 3.1.
Screening CN1CCN(c2ccc(NC(=O)COc3ccc4ccccc4c3)cc2)CC1 returned HTR5A inv ctr 1.4, MOR-DOR ag-1 6.8, HTR5A ag ctr -0.6, beta cell repl 0.0, V-ATPase pH -5.1 and OPRM1-OPRD1 inv -38.1.
`Cc1ccc(C(=O)N2CCCC(N3CCN(c4cccc(C(F)(F)F)c4)CC3)C2)s1` (stereo not drawn) gave HTR5A inv ctr 9.8, MOR-DOR ag-1 5.0, HTR5A ag ctr 14.6*, beta cell repl -4.0, V-ATPase pH 2.2, OPRM1-OPRD1 inv -25.7, MOR-DOR ag-2 5.7 and HTR5A ag conf 5.7.
Cc1cc(C)c(S(=O)(=O)NCCc2cc3ccc(C)c(C)c3[nH]c2=O)c(C)c1 was read as HTR5A inv ctr -18.5, MOR-DOR ag-1 1.6, HTR5A ag ctr 16.8*, beta cell repl 0.0, V-ATPase pH -7.2, OPRM1-OPRD1 inv -8.2, MOR-DOR ag-2 2.1 and HTR5A ag conf -0.9.
